Measurements: PubChem BioAssay
Values without a mark were called inactive. Entries that show only a call come without a potency. For some of these results: Potency and affinity values are given separately. The source made the active and inactive calls. Unless noted, the rule behind the calls is not given here.

Legend:
[1] = antimalarial activity against Dd2 strain (AID 2302;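 active = growth inhibition above 50% at the single 2 µM test dose, taken to imply half-maximal potency below 2 µM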); details: P. falciparum Dd2 in RBCs, LDH growth readout, 72 h; at 2 µM; stronger effect = higher value
[2] = HepG2 cytotoxicity, primary screen, cytotoxicity control for P. falciparum antimalarial project, cell-based, ATP luminescence (AID 2303;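 active = inhibition above 50%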); details: HepG2 viability, 24-48 h, at 10 µM, stronger effect = higher value
[3] = target: L-lactate dehydrogenase (Plasmodium falciparum (isolate CDC / Honduras)) (UniProt Q27743); assay: PfLDH activity inhibition – cell lysate, 3D7 strain, counter-screen for P. falciparum growth inhibition project (AID 2304); details: P. falciparum 3D7 crude extract, LDH APAD/NBT absorbance; at 2 µM; stronger effect = higher value
[4] = inhibition of 3D7 malaria parasite growth – strain 3D7 (AID 2306); details: P. falciparum 3D7 erythrocytic growth, LDH absorbance, 72 h; at 2 µM; stronger effect = higher value
[5] = target: Calcium-dependent protein kinase 1 (Plasmodium falciparum (isolate 3D7)) (UniProt P62344); assay: PfCDPK1 kinase inhibitors, biochemical, TCAMS library (AID 1159585; cut-off not given, nearly all actives have IC50 up to about 0.98 µM;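 note: inhibitors leave more ATP so luminescence rises with inhibition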); details: recombinant PfCDPK1, Kinase-Glo ATP depletion luminescence
[6] = target: Plasmodium falciparum protein kinase 6 (PK6, PF3D7_1337100) (UniProt Q8IDW1); assay: PfPK6 kinase inhibitors, biochemical, TCAMS library (AID 1159586); details: recombinant PfPK6, Kinase-Glo ATP depletion luminescence
[7] = target: Protein kinase 7 (PK7), Plasmodium falciparum 3D7 (PF3D7_0213400) (UniProt Q7YTF7); assay: inhibition of Plasmodium PK7 catalytic activity – biochemical, TCAMS antimalarial set, Kinase-Glo luminescence (AID 1159587); details: recombinant PfPK7, Kinase-Glo ATP depletion luminescence
[8] = target: Calcium-dependent protein kinase 4 (Plasmodium falciparum (isolate 3D7)) (UniProt Q8IBS5); assay: PfCDPK4 kinase inhibitors, biochemical, TCAMS library (AID 1159588; cut-off not given, nearly all actives have IC50 up to about 0.91 µM); details: recombinant PfCDPK4, Kinase-Glo ATP depletion luminescence
Chain of Calcium-dependent protein kinase 4 (Plasmodium falciparum (isolate 3D7)) (Q8IBS5 whole entry, looked up): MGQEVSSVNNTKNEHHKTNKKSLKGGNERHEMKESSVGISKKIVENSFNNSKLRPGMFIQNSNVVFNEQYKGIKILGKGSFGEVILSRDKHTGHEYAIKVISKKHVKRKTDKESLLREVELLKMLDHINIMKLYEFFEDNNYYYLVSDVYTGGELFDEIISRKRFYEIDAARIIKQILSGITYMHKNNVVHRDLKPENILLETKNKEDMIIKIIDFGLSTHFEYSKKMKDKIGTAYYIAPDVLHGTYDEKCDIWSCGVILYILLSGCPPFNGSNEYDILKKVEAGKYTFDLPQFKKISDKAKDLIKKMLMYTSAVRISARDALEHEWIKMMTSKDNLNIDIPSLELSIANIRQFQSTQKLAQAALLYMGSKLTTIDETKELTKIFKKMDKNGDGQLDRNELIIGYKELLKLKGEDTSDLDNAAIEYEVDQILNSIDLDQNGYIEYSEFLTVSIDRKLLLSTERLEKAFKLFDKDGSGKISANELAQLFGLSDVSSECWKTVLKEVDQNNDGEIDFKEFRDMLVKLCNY

Chain of Plasmodium falciparum protein kinase 6 (PK6, PF3D7_1337100) (Q8IDW1 1-305): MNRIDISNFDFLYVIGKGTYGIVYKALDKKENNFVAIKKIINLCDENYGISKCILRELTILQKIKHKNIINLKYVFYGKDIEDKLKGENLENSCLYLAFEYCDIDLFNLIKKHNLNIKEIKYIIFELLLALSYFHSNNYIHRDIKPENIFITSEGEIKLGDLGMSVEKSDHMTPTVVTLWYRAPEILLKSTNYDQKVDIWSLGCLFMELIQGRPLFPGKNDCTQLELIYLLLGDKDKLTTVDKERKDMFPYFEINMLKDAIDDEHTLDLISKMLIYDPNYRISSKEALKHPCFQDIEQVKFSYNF
Chain of Protein kinase 7 (PK7), Plasmodium falciparum 3D7 (PF3D7_0213400) (Q7YTF7 1-343): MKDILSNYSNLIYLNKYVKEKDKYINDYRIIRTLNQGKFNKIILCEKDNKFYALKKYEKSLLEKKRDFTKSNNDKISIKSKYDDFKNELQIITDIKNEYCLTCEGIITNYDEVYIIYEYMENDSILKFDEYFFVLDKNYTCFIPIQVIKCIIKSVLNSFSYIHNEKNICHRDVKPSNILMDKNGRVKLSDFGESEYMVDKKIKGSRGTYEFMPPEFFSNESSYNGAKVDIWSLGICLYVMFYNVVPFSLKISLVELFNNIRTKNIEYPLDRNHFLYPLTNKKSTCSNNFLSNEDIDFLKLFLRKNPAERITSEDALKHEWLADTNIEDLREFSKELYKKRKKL
Chain of Calcium-dependent protein kinase 1 (Plasmodium falciparum (isolate 3D7)) (P62344 whole entry, looked up): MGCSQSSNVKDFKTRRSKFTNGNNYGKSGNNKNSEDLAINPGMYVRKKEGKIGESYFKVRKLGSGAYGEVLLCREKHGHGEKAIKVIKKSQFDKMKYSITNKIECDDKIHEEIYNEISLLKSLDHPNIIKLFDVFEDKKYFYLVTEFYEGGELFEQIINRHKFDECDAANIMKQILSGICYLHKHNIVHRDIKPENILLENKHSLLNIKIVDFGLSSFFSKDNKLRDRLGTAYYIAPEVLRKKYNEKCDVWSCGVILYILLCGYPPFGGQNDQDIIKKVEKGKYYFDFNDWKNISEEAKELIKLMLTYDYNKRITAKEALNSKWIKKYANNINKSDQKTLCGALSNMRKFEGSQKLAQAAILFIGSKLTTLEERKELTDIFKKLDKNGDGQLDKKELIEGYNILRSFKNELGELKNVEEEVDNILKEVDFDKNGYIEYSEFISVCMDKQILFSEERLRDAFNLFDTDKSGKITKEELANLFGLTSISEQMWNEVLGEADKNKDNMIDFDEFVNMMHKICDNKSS
Chain of L-lactate dehydrogenase (Plasmodium falciparum (isolate CDC / Honduras)) (Q27743 whole entry, looked up): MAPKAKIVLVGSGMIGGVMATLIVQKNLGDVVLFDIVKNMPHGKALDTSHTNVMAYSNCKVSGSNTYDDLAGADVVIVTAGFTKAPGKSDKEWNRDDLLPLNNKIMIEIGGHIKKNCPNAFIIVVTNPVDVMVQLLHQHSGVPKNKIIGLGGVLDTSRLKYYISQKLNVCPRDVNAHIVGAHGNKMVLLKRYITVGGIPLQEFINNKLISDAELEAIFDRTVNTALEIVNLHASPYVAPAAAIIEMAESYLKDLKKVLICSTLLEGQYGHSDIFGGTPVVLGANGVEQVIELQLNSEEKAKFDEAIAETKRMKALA

Compound	growth inhibition [1]	inhibition [2]	inhibition [3] [%]	growth inhibition [4]	outcome [5]	outcome [6]	outcome [7]	outcome [8]
COc1cc(C)nc2ccc(NC(=O)Nc3ccc([N+](=O)[O-])cc3C)cc12	52% (active)	10%	-5	90% (active)	inactive	inactive	inactive	inactive
COc1ccc(CNCCCCCCNCCc2ccc(Cl)cc2)cc1OC	0%	21%	0	96% (active)	inactive	inactive	inactive	inactive
Cc1cccc2[nH]c(-c3ccc(-c4ccc(CN5CCC(CO)CC5)cc4)s3)nc12	82% (active)	15%	-10	101% (active)	inactive	inactive	inactive	inactive
O=C(NC1CCC(CCN2Cc3cccc(C(F)(F)F)c3C2)CC1)c1cccc(-c2cccnc2)c1 (stereo not given)	67% (active)	26%	2	100% (active)	inactive	inactive	inactive	inactive
O=S(=O)(NCCN1CCCC1)c1ccc(-c2cccc(CNC3Cc4ccccc4C3)c2)cc1	57% (active)	55% (active)	-6	99% (active)	inactive	inactive	inactive	inactive
Cc1[nH]c(C)c(-c2ccc(CCc3ccc(F)cc3F)cc2)c(=O)c1Br	98% (active)	-5%	-3	97% (active)	inactive	inactive	inactive	inactive
CC(C)(C)OC(=O)NCc1ccc(Nc2nnc(-c3ccc(OCC(=O)NC[C@@H]4CC[C@H]5C[C@@H]4C5(C)C)c([N+](=O)[O-])c3)o2)cc1	52% (active)	29%	-3	94% (active)	inactive	inactive	inactive	inactive
Nc1ncc(-c2cc3ccccc3o2)c(N)n1	2%	-3%	0	81% (active)	inactive	inactive	inactive	inactive
Cc1[nH]c(C)c(-c2ccc(S(=O)(=O)c3ccc(Cl)cc3)cc2)c(=O)c1Cl	96% (active)	-5%	9	98% (active)	inactive	inactive	inactive	inactive
CN1CCC(N(Cc2ccc(-c3ccc(C(F)(F)F)cc3)cc2)C(=O)Cn2c(SCc3cccc(F)c3F)cc(=O)c3c2CCC3)CC1	83% (active)	50% (active)	1	89% (active)	inactive	inactive	inactive	inactive
NC(=O)c1sc(-n2cnc3ccc(OCC4CCNCC4)cc32)cc1OCc1ccccc1C(F)(F)F	62% (active)	18%	-6	101% (active)	inactive	inactive	inactive	inactive
COc1ccc2c(NN=Cc3ccccc3)cc(C)nc2c1	49%	-2%	-2	100% (active)	inactive	inactive	inactive	inactive
CC(=O)Nc1nc(C(=O)Nc2ccc(-c3cccc(-c4nc5ccc(F)cc5[nH]4)c3)cc2)cs1	29%	86% (active)	-7	94% (active)	inactive	inactive	inactive	inactive
O=C(N[C@@H](CC1CCCCC1)C(=O)NCc1cccc2ccccc12)c1ccc(O)c(-c2ccc(Cl)c(Cl)c2)c1	99% (active)	-9%	2	97% (active)	inactive	inactive	inactive	inactive
CNC(=C[N+](=O)[O-])NCCSCc1cc(C)c(CN(C)C)s1	96% (active)	48%	-1	98% (active)	inactive	inactive	inactive	inactive
O=C(NCCCCN1CCC(c2cccc3ccccc23)CC1)c1ccc(-c2ccc(C(F)(F)F)cn2)cc1	36%	31%	0	91% (active)	inactive	inactive	inactive	inactive
CS(=O)(=O)c1ccc(-c2cncc(Cl)n2)cc1	95% (active)	8%	7	100% (active)	inactive	inactive	inactive	inactive
c1ccc(CCNCc2ccc(-c3ccc(CNC4CCN(Cc5ccccc5)CC4)cc3)nc2)cc1	99% (active)	34%	-1	101% (active)	inactive	inactive	inactive	inactive
O=C(CNCC1CCCCC1)Nc1cc(C(F)(F)F)ccc1Cl	67% (active)	1%	2	86% (active)	inactive	inactive	inactive	inactive
COc1cc(OC)c2c(C)cc(NCCCn3ccnc3)nc2c1	22%	6%	-2	102% (active)	inactive	inactive	inactive	inactive
